Activity calls are given as the source filed them.
How the values were obtained:
[1] = test system: Plasmodium falciparum Sir2 (PF13_0152, Sir2A); experiment: Plasmodium falciparum Sir2A binding compounds – biochemical, small-molecule microarray, 635 nm fluorescence, primary screen (AID 1098); conditions: fluorescence 635 nm, higher = more signal;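 further: score merges spot fluorescence intensity with its signal-to-noise ratio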
[2] = probe aDKK1 binding to arrayed compounds – biochemical, biotinylated probe, 635/667 nm fluorescence, primary screen (AID 1099); conditions: small-molecule microarray, higher = more signal;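 further: score merges 667nm spot fluorescence with signal to noise across triplicate slides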
[3] = probe aCHRDL2 binding to arrayed compounds – biochemical, biotinylated probe, 635/667 nm fluorescence, primary screen (AID 1100); conditions: small-molecule microarray, higher = more signal
[4] = change in splice reporter luminescence, either direction, cell-based, HEK293, spliceosome inhibition project, primary screen (AID 1101); conditions: HEK293 splicing luciferase reporter, 24 h, higher = more signal, called active from +8 up or from −8 down;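 further: HEK293 cells carrying a splicing-competent luciferase reporter gene; test concentration not given here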
[5] = biological target: Fibroblast growth factor 10 (Homo sapiens) (UniProt O15520); experiment: compounds binding fibroblast growth factor 10 – biochemical, small-molecule microarray, 635 nm fluorescence, primary screen (AID 1102); conditions: FGF10 binding, fluorescence 635 nm, higher = more signal
[6] = test system: glycogen synthase kinase-3 (GSK3A per assay name; protocol says GSK3B); experiment: compounds binding glycogen synthase kinase-3 – biochemical, small-molecule microarray, 635 nm fluorescence, GSK3A, primary screen (AID 1103); conditions: fluorescence 635 nm, higher = more signal; further: the record names both GSK3A and GSK3B
[7] = biological target: Epidermal growth factor receptor (Homo sapiens) (UniProt P00533); experiment: compounds binding epidermal growth factor receptor – biochemical, small-molecule microarray, 635 nm fluorescence, primary screen (AID 1104); conditions: EGFR binding, higher = more signal;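 further: score merges 667 nm emission intensity with spot signal to noise over triplicate slides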
[8] = biological target: Follistatin-related protein 3 (Homo sapiens) (UniProt O95633); experiment: compounds binding follistatin-related protein 3 – biochemical, small-molecule microarray, 635 nm fluorescence, primary screen (AID 1105); conditions: FSTL3 binding, higher = more signal;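 further: score merges emission near 667 nm and signal to noise per printed spot across three slides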
[9] = biological target: Dickkopf-related protein 1 (Homo sapiens) (UniProt O94907); experiment: small molecules binding DKK1 protein – biochemical, small-molecule microarray, 635 nm fluorescence scan, primary screen (AID 1106); conditions: higher = more signal;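 further: score merges emission near 667 nm with signal to noise over three replicate slides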
[10] = test system: Inhibin beta A chain (activin A); experiment: small molecules binding activin A – biochemical, small-molecule microarray, 635 nm fluorescence scan, primary screen (AID 1107); conditions: INHBA, higher = more signal;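 further: mouse activin A protein probed at 4.33 µg/mL on printed slides; score merges bound-protein fluorescence near 667 nm with spot signal-to-noise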
[11] = test system: Human papillomavirus type 1a protein E7 (residues 44-93); experiment: small molecules binding HPV E7 44-93 – biochemical, small-molecule microarray, residues 44-93, 635 nm fluorescence, primary screen (AID 1108); conditions: fluorescence 635 nm, higher = more signal;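 further: E7 fragment applied at 1 µg/mL in TBST for 1 h at 4 C; score combines spot fluorescence with its signal to noise ratio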
[12] = hepatitis C replication reporter changes, two-sided – Huh7 cells, luciferase reporter, HCV replication inhibitor project, primary screen (AID 1109); conditions: Huh7 HCV replicon luciferase reporter, 48 h; higher = more signal;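 further: huh7 hepatoma cells harbouring a luciferase neomycin HCV replicon reporter; luciferase luminescence as measure of HCV replicon replication; test concentration not given here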
[13] = biological target: Left-right determination factor 2 (Homo sapiens) (UniProt O00292); experiment: small molecules binding LEFTY2 protein – biochemical, small-molecule microarray, 635 nm fluorescence scan, primary screen (AID 1110); conditions: higher = more signal
[14] = biological target: Calmodulin-1 (Homo sapiens) (UniProt P0DP23); experiment: small molecules binding calmodulin-1 with EGTA – biochemical, small-molecule microarray, Cy5-labelled CALM1, profiling panel (AID 1111); conditions: Cy5-CALM1 binding fluorescence, higher = more signal;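 further: labelled calmodulin applied in Tris saline Tween buffer holding calcium plus EGTA and DTT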
[15] = biological target: Calmodulin-1 (Homo sapiens) (UniProt P0DP23); experiment: small molecules binding Ca-loaded calmodulin-1 – biochemical, small-molecule microarray, Cy5-labelled CALM1, plus calcium, artefact control for SMM control-protein annotation, profiling panel (AID 1112); conditions: Cy5-CALM1 binding fluorescence, higher = more signal;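 further: score merges spot fluorescence with signal to noise from triplicate slides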
[16] = probe aWnt5a binding to arrayed compounds – biochemical, biotinylated probe, 635/667 nm fluorescence, primary screen (AID 1113); conditions: small-molecule microarray, higher = more signal;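 further: score merges 667 nm fluorescence intensity with signal-to-noise per printed feature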
[17] = probe aShh binding to arrayed compounds – biochemical, biotinylated probe, 635/667 nm fluorescence, primary screen (AID 1114); conditions: small-molecule microarray, higher = more signal;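 further: probe is biotin-labelled aShh protein from a stem cell growth factor screen; measures binding of labelled protein to compounds printed on the slide; score merges feature fluorescence at 667 nm with signal-to-noise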
[18] = probe aNog binding to arrayed compounds – biochemical, biotinylated probe, 635/667 nm fluorescence, primary screen (AID 1115); conditions: small-molecule microarray, higher = more signal;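 further: probe is biotinylated aNog protein used at 0.15 µg/mL for 1 h at 4 C; z-score combines 667 nm fluorescence of each spot with its signal to noise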
[19] = biological target: Torsin-1A-interacting protein 1 (Homo sapiens) (UniProt Q5JTV8); experiment: compound microarray binding of lysate hLAP1 – cell lysate, small-molecule microarray, COS7 lysate, 635/667 nm fluorescence, primary screen (AID 1116); conditions: 635 nm fluorescence, higher = more signal
[20] = biological target: Alpha-bungarotoxin (Bungarus multicinctus) (UniProt P60615); experiment: compounds binding labelled alpha-BTX control protein – biochemical, small-molecule microarray, Alexa647 label, 635/667 nm fluorescence, artefact control for SMM control protein annotation, profiling panel (AID 1117); conditions: alpha-BTX-A647 binding fluorescence, higher = more signal
Alpha-bungarotoxin (Bungarus multicinctus), sequence (P60615 whole entry, looked up): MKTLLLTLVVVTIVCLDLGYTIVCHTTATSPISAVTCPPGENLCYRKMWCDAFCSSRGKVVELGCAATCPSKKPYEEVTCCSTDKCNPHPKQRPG

Follistatin-related protein 3 (Homo sapiens), sequence (O95633 whole entry, looked up): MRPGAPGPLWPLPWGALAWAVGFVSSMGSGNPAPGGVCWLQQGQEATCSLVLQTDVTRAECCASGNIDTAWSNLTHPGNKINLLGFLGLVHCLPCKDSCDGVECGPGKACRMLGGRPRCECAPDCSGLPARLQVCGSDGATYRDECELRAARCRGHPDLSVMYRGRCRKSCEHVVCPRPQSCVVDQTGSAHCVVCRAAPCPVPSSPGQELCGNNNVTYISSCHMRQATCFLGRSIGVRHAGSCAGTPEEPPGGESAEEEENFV
Left-right determination factor 2 (Homo sapiens), sequence (O00292 whole entry, looked up): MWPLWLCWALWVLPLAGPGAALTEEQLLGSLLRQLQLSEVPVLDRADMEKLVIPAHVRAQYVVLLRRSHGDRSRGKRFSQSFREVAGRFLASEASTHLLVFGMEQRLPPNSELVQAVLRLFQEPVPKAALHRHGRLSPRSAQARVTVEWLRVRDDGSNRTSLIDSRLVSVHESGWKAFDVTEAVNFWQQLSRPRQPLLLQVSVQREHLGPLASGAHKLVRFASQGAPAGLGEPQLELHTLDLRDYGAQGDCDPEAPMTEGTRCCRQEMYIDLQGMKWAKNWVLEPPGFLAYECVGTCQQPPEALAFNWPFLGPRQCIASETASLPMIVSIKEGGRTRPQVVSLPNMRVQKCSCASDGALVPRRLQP
Fibroblast growth factor 10 (Homo sapiens), sequence (O15520 whole entry, looked up): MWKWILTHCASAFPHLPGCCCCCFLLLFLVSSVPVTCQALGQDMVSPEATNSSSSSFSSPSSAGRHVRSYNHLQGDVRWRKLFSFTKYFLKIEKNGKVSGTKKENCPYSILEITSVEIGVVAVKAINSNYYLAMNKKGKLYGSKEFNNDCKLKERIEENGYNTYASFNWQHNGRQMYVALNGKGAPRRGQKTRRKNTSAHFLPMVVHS
Torsin-1A-interacting protein 1 (Homo sapiens), sequence (Q5JTV8 whole entry, looked up): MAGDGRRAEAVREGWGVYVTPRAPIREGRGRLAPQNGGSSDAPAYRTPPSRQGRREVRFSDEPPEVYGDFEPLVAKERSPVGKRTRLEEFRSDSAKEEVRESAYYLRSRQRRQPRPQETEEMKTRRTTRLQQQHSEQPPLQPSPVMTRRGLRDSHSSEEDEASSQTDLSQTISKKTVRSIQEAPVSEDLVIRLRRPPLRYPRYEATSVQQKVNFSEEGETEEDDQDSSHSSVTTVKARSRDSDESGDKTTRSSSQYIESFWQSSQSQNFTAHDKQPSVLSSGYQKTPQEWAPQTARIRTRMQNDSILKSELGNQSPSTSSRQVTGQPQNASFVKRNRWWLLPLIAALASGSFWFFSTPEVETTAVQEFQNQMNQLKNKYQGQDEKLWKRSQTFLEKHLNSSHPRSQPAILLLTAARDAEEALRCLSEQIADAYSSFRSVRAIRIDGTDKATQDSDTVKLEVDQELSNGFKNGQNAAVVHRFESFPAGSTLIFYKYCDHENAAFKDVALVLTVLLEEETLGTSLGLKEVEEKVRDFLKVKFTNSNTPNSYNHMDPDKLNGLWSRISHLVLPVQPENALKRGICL
Dickkopf-related protein 1 (Homo sapiens), sequence (O94907 whole entry, looked up): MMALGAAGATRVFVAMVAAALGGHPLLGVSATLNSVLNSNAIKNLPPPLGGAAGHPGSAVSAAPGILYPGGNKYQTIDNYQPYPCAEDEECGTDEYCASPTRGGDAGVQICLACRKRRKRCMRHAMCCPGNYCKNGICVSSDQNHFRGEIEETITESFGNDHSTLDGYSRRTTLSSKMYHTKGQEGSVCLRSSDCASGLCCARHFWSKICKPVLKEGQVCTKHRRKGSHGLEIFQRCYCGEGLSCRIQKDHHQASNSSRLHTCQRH
Epidermal growth factor receptor (Homo sapiens), sequence (P00533 whole entry, looked up): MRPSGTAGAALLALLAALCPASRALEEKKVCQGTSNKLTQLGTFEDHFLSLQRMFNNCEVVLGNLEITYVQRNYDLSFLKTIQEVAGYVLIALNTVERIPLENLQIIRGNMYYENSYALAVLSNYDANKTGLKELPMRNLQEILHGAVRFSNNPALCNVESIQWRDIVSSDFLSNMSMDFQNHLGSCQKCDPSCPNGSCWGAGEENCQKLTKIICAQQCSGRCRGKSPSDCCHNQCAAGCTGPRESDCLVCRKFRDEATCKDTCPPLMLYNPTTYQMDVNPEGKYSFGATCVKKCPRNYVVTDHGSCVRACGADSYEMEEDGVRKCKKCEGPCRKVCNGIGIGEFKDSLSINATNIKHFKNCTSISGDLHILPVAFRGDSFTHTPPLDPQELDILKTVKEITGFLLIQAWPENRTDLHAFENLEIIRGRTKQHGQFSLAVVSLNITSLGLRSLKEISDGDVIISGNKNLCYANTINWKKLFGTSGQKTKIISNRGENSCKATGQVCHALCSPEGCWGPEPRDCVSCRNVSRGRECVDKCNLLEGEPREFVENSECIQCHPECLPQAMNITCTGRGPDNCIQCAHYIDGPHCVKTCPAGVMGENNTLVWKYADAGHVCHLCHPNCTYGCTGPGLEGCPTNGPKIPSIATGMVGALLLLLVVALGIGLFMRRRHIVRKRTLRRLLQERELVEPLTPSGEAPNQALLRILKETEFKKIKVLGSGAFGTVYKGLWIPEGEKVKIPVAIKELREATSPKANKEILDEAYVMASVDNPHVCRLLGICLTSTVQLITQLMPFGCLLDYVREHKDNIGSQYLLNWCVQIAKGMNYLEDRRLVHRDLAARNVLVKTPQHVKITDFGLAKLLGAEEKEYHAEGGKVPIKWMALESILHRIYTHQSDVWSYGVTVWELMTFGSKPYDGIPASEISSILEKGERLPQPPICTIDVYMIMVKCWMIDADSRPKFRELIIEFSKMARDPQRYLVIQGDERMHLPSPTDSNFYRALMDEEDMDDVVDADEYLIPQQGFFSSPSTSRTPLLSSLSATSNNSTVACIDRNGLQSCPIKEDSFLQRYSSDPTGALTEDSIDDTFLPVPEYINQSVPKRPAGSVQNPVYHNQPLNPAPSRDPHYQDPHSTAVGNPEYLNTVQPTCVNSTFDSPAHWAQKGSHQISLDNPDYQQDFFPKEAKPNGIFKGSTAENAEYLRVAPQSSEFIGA

SMILES | composite z-score [1] | composite z-score [2] | composite z-score [3] | z-score [4] | composite z-score [5] | composite z-score [6] | composite z-score [7] | composite z-score [8] | composite z-score [9] | composite z-score [10] | composite z-score [11] | z-score [12] | composite z-score [13] | composite z-score [14] | composite z-score [15] | composite z-score [16] | composite z-score [17] | composite z-score [18] | composite z-score [19] | composite z-score [20]
CC(C)C(=C=CC[C@@H](O)c1ccc(CO)o1)CCO | 1.78 | -0.2 | -0.479 | -0.493 (inactive) | 0.9 | 0.367 | -0.171 | 0.197 | 0.39 | 1.08 | 0.185 | -0.744 | 0.0308 | -0.108 | -0.13 | -0.178 | -0.123 | 0.0954 | 0.42 | 0.205
Cc1ccc(N2C(=O)c3ccccc3[C@](C)(C(=O)NCC(F)(F)F)[C@@H]2c2ccc(CO)cc2)nc1 | 0.919 | 0.421 | 0.949 | 0.21 (inactive) | -0.975 | -1.29 | -1.27 | -1.82 | -1.15 | -0.528 | -2.53 | 0.208 | -1.47 | -0.538 | 0.733 | -0.132 | -0.291 | -0.136 | -0.438 | -1.58
C=CCC(OC(C)=O)[C@@H]1[C@@H](N(Cc2cccc3ccccc23)C(=O)Cc2ccc(OC)cc2)c2cc(OCCCO)ccc2N1C(=O)Cc1ccc(OC)cc1 (stereo not given in full) | -0.247 | 0.199 | 0.373 | -0.768 (inactive) | -0.0161 | -0.45 | 0.015 | -0.134 | 0.0484 | 1.21 | -0.05 | 0.217 | 0.119 | -0.294 | 0.14 | -0.014 | -0.153 | 0.277 | -0.0539 | 0.476
CC(CO)N1C(=O)[C@@H]2C3C(=O)OCCC/C=C\[C@H]3OC23C=CCN(Cc2ccccc2)C(=O)[C@@H]13 (stereo not given in full) | 0.608 | -0.206 | 0.0202 | -0.992 (inactive) | -0.559 | -0.236 | -0.794 | -0.639 | -0.386 | 1.21 | -0.412 | -0.159 | -0.784 | -0.182 | -0.292 | -0.176 | -0.0769 | -0.036 | -0.307 | -1.53
